Source: PubChem
SARS PLpro yeast – qHTS of Yeast-based Assay for SARS-CoV PLP. S. cerevisiae expressing SARS-CoV PLpro, growth rescue. Potency, µM (series often up to 32.9 µM), for the others: at the top dose activity, positive = growth rescue, hits mostly activators. actives 0.19% (n = 330,000); calls by dose curve; further: 0% is about no effect; nearly all actives have a fitted effect of over 55% in size
Pf growth 48h – Primary qHTS for delayed death inhibitors of the malarial parasite plastid, 48 hour incubation. P. falciparum luciferase growth in erythrocytes, 48 h. Potency, µM (titrated, usually from 28.7 µM), for the others: at the highest dose activity change, negative = inhibition, usual class: inhibitors. actives 5.9% (n = 310,000). AID 504832, 2011; further: on the % scale 0 is the no-effect control and ±100 the full control effect
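Cell-based growth assay: transgenic P. falciparum expressing firefly luciferase, cultured in red cells within RPMI 1640 containing 0.5% w/v Albumax, 24 mM bicarbonate and gentamycin. A drop in luciferase activity indicates inhibition.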
AmpC detergent – qHTS Inhibitors of AmpC Beta-Lactamase (assay with detergent); actives 0.041% (n = 370,000); P00811; Potency, µM (doses to about 114 µM), for the others: at the top dose activity change, negative = inhibition, usual class: inhibitors; AmpC hydrolysis of nitrocefin, absorbance 480 nm, 0.01% Triton;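 further: 0% = no-compound wells and -100% = no-enzyme wells; nearly all actives have a fitted effect of over 25% in size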
Target sequence (P00811 whole entry, looked up): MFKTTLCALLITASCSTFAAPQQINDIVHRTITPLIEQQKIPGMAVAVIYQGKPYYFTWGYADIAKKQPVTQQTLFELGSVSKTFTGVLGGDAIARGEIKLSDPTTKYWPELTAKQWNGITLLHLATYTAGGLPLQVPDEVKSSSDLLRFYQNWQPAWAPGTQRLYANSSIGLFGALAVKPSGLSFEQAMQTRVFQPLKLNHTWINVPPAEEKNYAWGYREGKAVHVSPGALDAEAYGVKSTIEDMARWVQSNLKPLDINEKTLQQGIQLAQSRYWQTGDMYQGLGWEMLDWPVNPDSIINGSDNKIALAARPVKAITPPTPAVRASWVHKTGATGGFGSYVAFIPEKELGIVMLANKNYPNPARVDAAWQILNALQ
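AmpC (5.3 nM in the dispensed reagent) in 20 mM phosphate pH 7.0 with 0.01% (detergent screen) or 0.0001% Triton X-100 was preincubated with compounds for 15 min at room temperature. Nitrocefin was then added from an 800 uM solution, and hydrolysis was followed at 480 nm.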
Pf growth 96h – Primary qHTS for delayed death inhibitors of the malarial parasite plastid, 96 hour incubation; P. falciparum luciferase reporter growth, 96 h; AID 504834, 2011; actives 6.9% (n = 320,000); Potency, µM (highest dose often 28.7 µM), for the others: top-dose activity change, negative = inhibition, hits mostly inhibitors; further: on the % scale 0 is the no-effect control and ±100 the full control effect
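P. falciparum expressing integrated firefly luciferase grown in erythrocytes (2% hematocrit, 0.05% parasitemia final) with compounds for 96 hours at 37 C, 5% CO2. Growth inhibition read as loss of luminescence after adding luciferase detection reagent.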
AmpC no deterg – qHTS Inhibitors of AmpC Beta-Lactamase (assay without detergent); P00811; AmpC nitrocefin hydrolysis, absorbance 480 nm, 0.0001% Triton; Potency, µM (top dose mostly 57.1 µM), without a hit: at the top dose activity change, negative = inhibition, most hits filed as inhibitors; actives 0.52% (n = 330,000);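 further: plate controls were no compound for no effect and no enzyme for full effect; nearly all actives have a fitted effect of over 20% in size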
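20 mM phosphate pH 7.0 + 0.01% (detergent screen) or 0.0001% Triton X-100; 5.3 nM AmpC reagent; cpd preinc 15 min RT; nitrocefin (800 uM stock) to start; A480 q20 s × 4 min; Activity was normalised to no-enzyme and no-compound control wells.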
Sm TGR block – qHTS Assay for the Inhibitors of Schistosoma Mansoni Peroxiredoxins. actives 3% (n = 360,000). AID 485364, 2010. purified TGR, DTNB reduction, TNB absorbance 405 nm. Potency, µM (series often up to 114 µM), for inactives: at the highest dose activity change, negative = inhibition, actives largely listed as inhibitors. Schistosoma mansoni thioredoxin glutathione reductase (TGR), Q962Y6; further: on the % scale 0 is the no-effect control and ±100 the full control effect; nearly all actives have a fitted effect of over 60% in size
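First, TGR (20 nM dispensed) and NADPH were mixed with compound. Second, a 15 min room-temperature incubation followed. Third, further NADPH and then DTNB were added to start the reaction. Finally, TNB absorbance was monitored kinetically.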
Active calls of the source: *; ? = inconclusive; / = no result shown; [ ] = dose if it differs, or a comment. Shown are actives, neighbours in structure and some others; about 12% of the full set was active somewhere. Unless noted, the call rests on the fitted dose curve; in most records, active means well fitted curve in the direction sought with a large enough effect; inconclusive means small, poorly fitted or top-dose-only effect, or another doubt; inactive means no such curve, though single readings can be large; an effect the other way counts as inactive or inconclusive. Potency means the concentration at half of the fitted maximal effect.

SMILES	SARS PLpro yeast	Pf growth 48h	AmpC detergent	Pf growth 96h	AmpC no deterg	Sm TGR block
CCCCCn1c(NC(=O)c2ccco2)c(S(=O)(=O)c2ccc(C)cc2)c2nc3ccccc3nc21	-2%	5.2µM*	1%	?	-21%	?
O=C(O)c1ccc(Oc2ccc(C(F)(F)F)cn2)cc1	0%	-4%	8%	16%	-15%	5%
C=C1/C(=C\C=C2/CCC[C@]3(C)[C@@H]([C@H](C)CCCC(C)(C)O)CC[C@@H]23)C[C@@H](O)C[C@@H]1O	-3%	6%	1%	15%	177%	?
Cc1ccc(N(CC(=O)N2CCc3ccccc32)C2=NC(=O)CS2)cc1	-1%	/	-15%	9.3µM*	29%	0%[11.4 µM]
COc1ccccc1N(C)S(=O)(=O)c1ccc(C(=O)NCC2CCCCC2)cc1	-7%	13µM*	0%	?	-48%	-7%
Cc1ccsc1C(=O)OCC(=O)NC1CCCC(C)C1C (centres undefined)	-1%	/	/	/	-9%	/
CC(C)N(CC(=O)Nc1ccc(Cl)cc1C(F)(F)F)C(=O)CCl	-3%	4%	-14%	-8%	-16%	18µM*
Cn1nnnc1SCCCNCc1ccccc1OCc1ccc(Cl)cc1	/	/	13%	/	/	-2%
CCOC(=O)[C@H]1[C@H]2COc3ccc(Cl)cc3[C@@H]2N2C(=O)CN(Cc3ccc(C)cc3)C(=O)[C@@]12C	-6%	12µM*	-1%	?	171%	0%
CN1C(=O)CSc2ccc(NC(=O)Nc3ccccn3)cc21	12%	/	5%	39%	-31%	-19%
COc1ccc(/C=C(\C#N)C(=O)OCC(=O)NCc2ccccc2Cl)cc1	1%	?	1%	17%	-24%	0%
Cc1ccc(-n2c(N)c(-c3nc4ccccc4n3C)sc2=S)cc1	3%	1.5µM*	?	18%	-14%	-22%
CN1C(=O)C(=O)/C(=C(/O)c2ccccc2)C1c1ccc(Br)cc1 (centres undefined)	-1%	-9%	?	?	-19%	-1%
O=C(c1ccc2c(c1)N(Cc1ccc(Cl)cc1)C(=O)c1ccccc1S2=O)N1CCN(c2ccccc2F)CC1 (centres undefined)	/	/	?	/	/	-1%
CCN(CC)S(=O)(=O)c1ccc(N2CCCCC2)c(NC(=O)/C=C/c2cc(OC)c(OC)c(OC)c2)c1	11%	?	-9%	10µM*	18%	-5%
COc1cccc(NC(=O)CSc2ccc3nnc(CCNC(=O)c4ccccc4)n3n2)c1	0%	-23%	?	10µM*	40%	-2%
CCOCCCn1c(=S)[nH]c2cc(C(=O)N3CCN(C4CCCCC4)CC3)ccc2c1=O	-3%	1%	2%	5.2µM*	5%	-1%
COc1ccc(C2Nc3ccccc3C(=O)N2Cc2ccco2)cc1COc1ccccc1F (centres undefined)	9%	/	-7%	4.1µM*	-40%	-25%
CC(C)(C)Nc1nc(N2CCCC2)nc(N2CCCC2)n1	2%	?	-14%	-14%	-17%	11%
CN(C)c1ccc(S(=O)(=O)NCC(=O)OCC(=O)Nc2cccc(Cl)c2)cc1[N+](=O)[O-]	16%	8%	-8%	3%	-7%	-3%
CCN(CC)CCCN(Cc1cc2cc(OC)ccc2[nH]c1=O)C(=O)Nc1ccccc1	-1%	9.3µM*	-12%	?	13%	-9%
Fc1cnc(N2CCOCC2)nc1N1CCOCC1	0%	6%	9%	-9%	-13%	/
CCc1ccc(/C=C/C(=O)c2ccc(S(=O)(=O)N(C)C)cc2)cc1	-11%	30%	-12%	-6%	-5%	-9%
O=C(NCC1CC1)c1onc(CSc2nc3ccccc3[nH]2)c1C(=O)NCC1CC1	-1%	?	-15%	10µM*	-29%	-16%
Cc1cc(N2C(=O)C(=O)/C(=C(/O)c3ccc(F)cc3)C2c2ccc(F)cc2)no1 (centres undefined)	4%	15%	?	0.83µM*	-14%	-1%
